From PubChem BioAssay AID1159580 (chemical genetic matrix, 2015)
Several values for one entry are separate records, joined by “and”; a condition that tells them apart may be missing. Equal values may be shown once. Screen size: about 5,500 compounds; about 2,000 (36%) were called active. Not shown: some 18% with an inconclusive outcome. No stated cut-off is given here; in the data, active means normalized growth mostly below about 0.91 (no sharp cut-off); inconclusive means no clear call, values can overlap the other calls; inactive means mostly above about 0.92. This is one part of the list.

Assay: chemical genetic growth profiling, strain panel (AID 1159580);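 further: tested at 20 µM; growth read once vehicle control cultures reached saturation at 30 °C; 1 = growth at the plate median or of vehicle wells; lower values mean less growth of the strain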
Conditions: S. cerevisiae deletion strains, growth OD

Measured: normalized growth

O=C1CCCC2C3CC(CN12)[C@@H]1CCCCN1C3 (stereo not given in full)
inactive: locus YAL013W, strain DEP1, active compounds read low 1.02 | locus YAL021C, strain ccr4, active compounds read low 0.988 | locus YAL026C, strain drs2, active compounds read low 1.01 | locus YAL030W, strain snc1, active compounds read low 0.995 | locus YBL061C, strain skt5, active compounds read low 0.995 | locus YBR009C, strain hhf1, active compounds read low 0.999 | locus YBR021W, strain FUR4, active compounds read low 1.04 | locus YBR023C, strain chs3, active compounds read low 1 | locus YBR171W, strain sec66, active compounds read low 0.992 | locus YBR229C, strain ROT2, active compounds read low 0.985 | locus YBR231C, strain swc5, active compounds read low 0.996 | locus YBR279W, strain paf1, active compounds read low 1 | locus YCL011C, strain gbp2, active compounds read low 0.995 | locus YCL016C, strain dcc1, active compounds read low 0.993 | locus YCL029C, strain bik1, active compounds read low 0.982 | locus YCL061C, strain MRC1, active compounds read low 0.998 | locus YCL069W, strain vba3, active compounds read low 0.999 | locus YCR088W, strain abp1, active compounds read low 0.987 | locus YDL005C, strain med2, active compounds read low 0.991 | locus YDL035C, strain GPR1, active compounds read low 1.02 | locus YDL040C, strain nat1, active compounds read low 0.991 | locus YDL074C, strain BRE1, active compounds read low 1 | locus YDL101C, strain DUN1, active compounds read low 0.988 | locus YDL134C, strain PPH21, active compounds read low 0.993 | locus YDL185W, strain tfp1, active compounds read low 0.984 | locus YDL192W, strain arf1, active compounds read low 0.987 | locus YDR001C, strain nth1, active compounds read low 1 | locus YDR069C, strain doa4, active compounds read low 1.01 | locus YDR101C, strain arx1, active compounds read low 0.988 | locus YDR137W, strain rgp1, active compounds read low 1.01 | locus YDR159W, strain sac3, active compounds read low 0.987 | locus YDR162C, strain NBP2, active compounds read low 1.01 | locus YDR195W, strain ref2 0.981 | locus YDR297W, strain sur2, active compounds read low 0.993 | locus YDR318W, strain mcm21, active compounds read low 1 | locus YDR334W, strain swr1, active compounds read low 1.02 | locus YDR335W, strain msn5, active compounds read low 0.998 | locus YDR388W, active compounds read low 0.997 | locus YDR392W, strain spt3, active compounds read low 0.927 | locus YDR502C, strain sam2, active compounds read low 0.989 | locus YEL003W, strain gim4, active compounds read low 1 | locus YEL037C, strain rad23, active compounds read low 1.01 | locus YEL061C, strain CIN8 (second series), active compounds read low 0.998 | locus YEL061C, strain CIN8, active compounds read low 0.997 | locus YER015W, strain faa2, active compounds read low 1.01 | locus YER016W, strain bim1, active compounds read low 0.995 | locus YER110C, active compounds read low 0.977 | locus YER111C, strain swi4, active compounds read low 0.998 | locus YER155C, strain BEM2 (second series), active compounds read low 1.02 | locus YER155C, strain BEM2, active compounds read low 0.98 | locus YER167W, strain BCK2, active compounds read low 1.01 | locus YFR010W, strain ubp6, active compounds read low 1 | locus YGL078C, strain dbp3, active compounds read low 0.995 | locus YGL086W, strain mad1, active compounds read low 1 | locus YGL167C, strain pmr1, active compounds read low 0.991 | locus YGL173C, strain kem1, active compounds read low 0.979 | locus YGL227W, strain vid30, active compounds read low 1 | locus YGL240W, strain doc1, active compounds read low 1 | locus YGL248W, strain PDE1, active compounds read low 0.995 | locus YGL253W, strain hxk2, active compounds read low 1 | locus YGR078C, strain PAC10, active compounds read low 1.01 | locus YGR135W, strain pre9, active compounds read low 1 | locus YGR229C, strain SMI1, active compounds read low 1.02 | locus YGR252W, strain gcn5, active compounds read low 1 | locus YHR013C, strain ard1, active compounds read low 0.984 | locus YHR027C, strain rpn1, active compounds read low 0.988 | locus YHR030C, strain SLT2, active compounds read low 0.993 and 0.983 | locus YHR079C, strain IRE1 (second series), active compounds read low 1 | locus YHR079C, strain IRE1, active compounds read low 1.01 | locus YHR094C, strain hxt1, active compounds read low 0.982 | locus YHR129C, strain ARP1, active compounds read low 0.983 | locus YHR142W, strain chs7, active compounds read low 0.996 | locus YHR200W, strain rpn10, active compounds read low 0.997 | locus YIL066C, strain RNR3, active compounds read low 1 | locus YIL073C, strain SPO22, active compounds read low 1.02 | locus YIL125W, strain kgd1, active compounds read low 0.994 | locus YIR030C, strain dcg1, active compounds read low 0.993 | locus YJL092W, strain hpr5, active compounds read low 1 | locus YJL095W, strain BCK1 (second series), active compounds read low 0.99 | locus YJL095W, strain BCK1, active compounds read low 0.983 and 0.957 | locus YJL115W, strain asf1, active compounds read low 0.989 | locus YJL129C, strain trk1, active compounds read low 0.99 | locus YJL134W, strain LCB3, active compounds read low 0.997 | locus YJL154C, strain vps35, active compounds read low 0.993 | locus YJL164C, strain tpk1, active compounds read low 1 | locus YJL166W, strain qcr8, active compounds read low 0.989 | locus YJL168C, strain set2, active compounds read low 1 | locus YJL187C, strain SWE1 (second series), active compounds read low 0.987 | locus YJL187C, strain SWE1, active compounds read low 0.996 | locus YJR043C, strain POL32, active compounds read low 1.04 | locus YJR066W, strain TOR1, active compounds read low 0.992 | locus YKL009W, strain mrt4, active compounds read low 0.974 | locus YKL068W, active compounds read low 0.99 | locus YKL085W, strain MDH1 (second series), active compounds read low 1.01 | locus YKL085W, strain MDH1, active compounds read low 1.01 | locus YKL160W, strain elf1, active compounds read low 0.982 | locus YKR001C, strain vps1, active compounds read low 1.01 | locus YKR026C, strain gcn3, active compounds read low 0.99 | locus YKR091W, strain srl3, active compounds read low 1 | locus YLL001W, strain dnm1, active compounds read low 0.979 | locus YLL026W, active compounds read low 0.989 | locus YLL041C, strain sdh2, active compounds read low 1 | locus YLR027C, strain aat2, active compounds read low 0.99 | locus YLR039C, strain RIC1, active compounds read low 1.04 | locus YLR058C, strain SHM2, active compounds read low 0.992 | locus YLR102C, strain apc9, active compounds read low 0.992 | locus YLR113W, strain HOG1, active compounds read low 0.977 | locus YLR221C, strain rsa3, active compounds read low 0.981 | locus YLR258W, strain gsy2, active compounds read low 0.999 | locus YLR262C, strain YPT6 (second series), active compounds read low 0.986 | locus YLR262C, strain YPT6, active compounds read low 1.04 | locus YLR268W, strain sec22, active compounds read low 0.979 | locus YLR320W, strain mms22, active compounds read low 0.979 | locus YLR330W, strain CHS5, active compounds read low 1.01 | locus YLR342W, strain FKS1 (second series), active compounds read low 1.01 | locus YLR342W, strain FKS1, active compounds read low 1.01 | locus YLR357W, strain rsc2, active compounds read low 0.979 | locus YLR370C, strain arc18, active compounds read low 1 | locus YLR371W, strain rom2, active compounds read low 0.984 | locus YLR384C, strain iki3, active compounds read low 1.01 | locus YLR418C, strain cdc73, active compounds read low 1.02 | locus YML016C, strain PPZ1, active compounds read low 0.978 | locus YML032C, strain rad52, active compounds read low 1 | locus YML120C, strain ndi1, active compounds read low 0.996 | locus YML124C, strain tub3, active compounds read low 0.991 | locus YMR058W, strain fet3, active compounds read low 1.01 | locus YMR078C, strain ctf18, active compounds read low 0.991 | locus YMR125W, strain sto1, active compounds read low 0.975 | locus YMR129W, active compounds read low 0.995 | locus YMR205C, strain PFK2, active compounds read low 0.978 | locus YMR223W, strain ubp8, active compounds read low 0.995 | locus YMR231W, strain pep5, active compounds read low 0.999 | locus YMR307W, strain GAS1, active compounds read low 1.06 | locus YNL067W, strain RPL9B, active compounds read low 0.993 | locus YNL071W, strain lat1, active compounds read low 0.997 | locus YNL153C, strain GIM3, active compounds read low 0.993 | locus YNL183C, strain NPR1, active compounds read low 0.967 | locus YNL209W, strain ssb2, active compounds read low 1 | locus YNL233W, strain BNI4, active compounds read low 0.998 | locus YNL248C, strain rpa49, active compounds read low 0.993 | locus YNL250W, strain rad50, active compounds read low 0.984 | locus YNL271C, strain bni1, active compounds read low 0.991 | locus YNL298W, strain CLA4, active compounds read low 1 | locus YNL307C, strain MCK1, active compounds read low 0.985 | locus YNL322C, strain KRE1 (second series), active compounds read low 0.979 | locus YNR049C, strain mso1, active compounds read low 0.994 | locus YNR052C, strain pop2, active compounds read low 0.993 | locus YOL006C, strain TOP1, active compounds read low 0.968 | locus YOL012C, strain htz1 2.29 | locus YOL147C, strain pex11, active compounds read low 0.992 | locus YOR001W, strain rrp6, active compounds read low 1.03 | locus YOR061W, strain CKA2, active compounds read low 0.988 | locus YOR069W, strain VPS5, active compounds read low 0.982 | locus YOR070C, strain gyp1, active compounds read low 1.02 | locus YOR080W, strain dia2, active compounds read low 0.986 | locus YOR083W, strain WHI5, active compounds read low 0.973 | locus YOR106W, strain vam3, active compounds read low 1 | locus YOR136W, strain idh2, active compounds read low 0.985 | locus YOR144C, strain elg1, active compounds read low 0.998 | locus YOR184W, strain ser1, active compounds read low 0.991 | locus YOR231W, strain MKK1, active compounds read low 1.01 | locus YOR265W, strain rbl2, active compounds read low 1 | locus YOR270C, strain vph1, active compounds read low 1.03 | locus YOR290C, strain snf2, active compounds read low 0.975 | locus YOR316C, strain cot1, active compounds read low 0.993 | locus YPL051W, strain arl3, active compounds read low 0.993 | locus YPL078C, strain atp4, active compounds read low 0.997 | locus YPL106C, strain sse1, active compounds read low 0.968 | locus YPL240C, strain hsp82, active compounds read low 0.999 | locus YPL256C, strain CLN2, active compounds read low 1.01 | locus YPR119W, strain clb2, active compounds read low 0.999 | locus YPR141C, strain kar3, active compounds read low 0.982 | locus YPR163C, strain tif3, active compounds read low 0.996 | locus YPR167C, strain met16, active compounds read low 0.995 | strain wtn01, active compounds read low 0.967
